# PubChem BioAssay AID1259251 (The Scripps Research Institute Molecular Screening Center, 2017)
# About 580 (1.9%) of roughly 30,000 compounds were called active. What follows is part of a selection rich in actives, with near analogues and random picks from the rest. A number with no mark means an inactive call. Cut-off read from the data, not from the text of the source: active = inhibition above about 43%; inactive = the rest.
# Target: Serine/threonine-protein kinase ULK1 (Homo sapiens) (UniProt O75385)
# Sequence (O75385 whole entry, looked up): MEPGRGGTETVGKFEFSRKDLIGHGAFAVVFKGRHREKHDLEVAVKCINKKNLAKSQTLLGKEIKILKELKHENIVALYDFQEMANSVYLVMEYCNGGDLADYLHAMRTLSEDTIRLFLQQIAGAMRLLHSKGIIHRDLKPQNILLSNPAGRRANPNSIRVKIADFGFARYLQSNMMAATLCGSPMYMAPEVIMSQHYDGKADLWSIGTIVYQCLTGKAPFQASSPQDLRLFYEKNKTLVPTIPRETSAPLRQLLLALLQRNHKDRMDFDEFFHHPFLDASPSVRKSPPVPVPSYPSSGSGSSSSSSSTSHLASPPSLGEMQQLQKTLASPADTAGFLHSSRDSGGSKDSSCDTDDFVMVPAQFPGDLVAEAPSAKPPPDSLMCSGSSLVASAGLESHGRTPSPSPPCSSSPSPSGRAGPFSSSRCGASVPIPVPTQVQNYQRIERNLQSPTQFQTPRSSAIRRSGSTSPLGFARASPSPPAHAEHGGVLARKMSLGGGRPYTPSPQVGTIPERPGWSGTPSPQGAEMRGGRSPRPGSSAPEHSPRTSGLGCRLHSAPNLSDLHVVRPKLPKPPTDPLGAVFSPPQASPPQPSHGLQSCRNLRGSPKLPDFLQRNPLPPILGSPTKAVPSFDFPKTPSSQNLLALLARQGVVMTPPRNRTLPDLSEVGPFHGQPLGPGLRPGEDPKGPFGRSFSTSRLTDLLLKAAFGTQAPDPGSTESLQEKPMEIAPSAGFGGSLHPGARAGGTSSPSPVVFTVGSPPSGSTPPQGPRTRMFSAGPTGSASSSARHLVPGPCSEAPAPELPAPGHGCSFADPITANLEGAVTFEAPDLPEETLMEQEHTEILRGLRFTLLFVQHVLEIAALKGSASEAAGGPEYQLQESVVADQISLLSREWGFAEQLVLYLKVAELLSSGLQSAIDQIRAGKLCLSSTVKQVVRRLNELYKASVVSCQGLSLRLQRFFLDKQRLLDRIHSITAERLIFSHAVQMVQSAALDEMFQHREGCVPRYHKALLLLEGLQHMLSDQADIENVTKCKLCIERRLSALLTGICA
# Test: ULK1 kinase inhibitors, primary screen, biochemical, AlphaScreen (AID 1259251);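 note: 0% = median of compound wells and 100% = no enzyme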
# Conditions: AlphaScreen Atg13 phosphorylation by ULK1, luminescence; at 5.96 µM; stronger effect = higher value
row,Structure (SMILES),inhibition
1,COc1ccc(CNC(=O)c2c[nH]c3cc(-c4cn[nH]c4)ccc23)cc1,-3.48%
2,Cc1ccc(-c2ncn(-c3ccc(Nc4nccc(-c5cc(C#N)cc(N6CCCC(O)C6)c5)n4)cc3)n2)cn1 (centres undefined),0.75%
3,O=C(Nc1nc2c(s1)CN(Cc1ccccc1)CC2)c1cc(Cl)ccc1Cl,-4.96%
4,CNC(=O)c1cc(F)ccc1Nc1cc(Nc2ccc3[nH]ncc3c2)ncc1C(F)(F)F,78.3% (active)
5,CC(C)N(CCNc1ccnc(Nc2ncccn2)n1)C(C)C,-7.14%
6,O=C1NC(=S)NC(=O)C1=Cc1ccc(-c2ccc([N+](=O)[O-])c(Cl)c2)o1,24.2%
7,Cc1nn(C)c(C)c1-c1cccc(C(=O)NCCN(C(C)C)C(C)C)n1,-2.03%
8,CCNc1ncc(C)c(NCCc2ccc(OC)cc2)n1,-7.79%
9,CCN(CC)CCNC(=O)c1ccc(Nc2cc(Nc3ccccc3C(=O)NC)c(C(F)(F)F)cn2)c(C)c1,88.5% (active)
10,COc1cc(NC(=O)c2cnc(Nc3ccc(C(F)(F)F)cc3)s2)cc(OC)c1OC,-10.3%
11,c1ccc(-c2ncn[nH]2)c(Nc2ccnc(Nc3ccc(N4CCOCC4)cc3)c2)c1,24.2%
12,CNC(=O)c1cc(F)ccc1Nc1cc(Nc2ccc3c(c2)CCC(=O)N3)ncc1C(F)(F)F,85.8% (active)
13,c1ccc(N2CCN(c3nc(NCCN4CCOCC4)c4ncn(C5CCCCC5)c4n3)CC2)nc1,-0.56%
14,CNC(=O)c1ccccc1Nc1cc(NC(=O)Cc2ccc([N+](=O)[O-])cc2)ncc1C(F)(F)F,40.8%
15,N#Cc1cccc(-c2ccnc(Nc3ccc(N4CCOCC4)cc3)n2)c1,7.92%
16,N#Cc1cccc(C[C@H](N)c2nc3ccc(-c4ccncc4)cc3[nH]2)c1,7.99%
17,Cc1ncn(-c2ccc(Nc3ncc(-c4cnn(C)c4)c(-c4cnn(C)c4)n3)cc2)n1,-7.3%
18,c1ccc(Oc2cc(NC3CC3)ncn2)cc1,4.64%
19,O=C(NCCCN1CCCC1=O)C1CCN(c2ccc(Nc3ccc4ncccc4c3)nn2)CC1,7.45%
20,Cc1ncccc1-c1ncn(-c2ccc(Nc3nccc(-c4cc(F)cc(N5CCOCC5)c4)n3)cc2)n1,5.38%
21,COc1ccc2c(c1)CC(C(=O)Nc1ccc(-c3cn[nH]c3)cc1OCCN(C)C)CO2 (centres undefined),7.42%

row,Structure (SMILES),inhibition
1,FC(F)(F)c1cccc(CNc2nc(Nc3ccc(N4CCOCC4)cc3)nc3c2ncn3-c2ccsc2)c1,-6.13%
2,COCCn1nnnc1C(c1cc2ccc(C)cc2[nH]c1=O)N1CCc2ccccc21 (centres undefined),-5.34%
3,Cc1cnc(-c2c(C)nn(C)c2C)nc1NCCN1CCOCC1,3.9%
4,O=C(Oc1ccc([N+](=O)[O-])cc1)c1ccc2c(c1)C(=O)N(c1ccc([N+](=O)[O-])cc1)C2=O,8.64%
5,COCCNc1cc(-c2ccc(F)cc2)nc(C)n1,0.77%
6,CN(C)c1cc(F)cc(-c2ccnc(Nc3ccc(-n4cnc(N5CCOCC5)n4)cc3)n2)c1,-12.3%
7,COc1cccc(CNC(=O)Nc2ccc(-c3cn[nH]c3)cc2OC2CCC(O)C2)c1 (centres undefined),2.68%
8,O=C(NCCc1ccc(O)cc1)c1csc(Nc2cnccn2)n1,12.4%
9,CC(C)n1cnc2c(Nc3ccc(N4CCOCC4)cc3)nc(NC3CCC(O)CC3)nc21 (centres undefined),43.6% (active)
10,CC(=O)c1cccc(-c2nc3c(NCCCN4CCCC4=O)ncnc3n2C(C)C)c1,5.85%
11,C1=C2[C@@H](c3ccccc3)N3CCC[C@@H]3[C@H]3CCC[C@@]23OCC1,-9.95%
12,COc1cc2nc(Nc3ccccc3)nc(NCc3cccc(C(F)(F)F)c3)c2cc1OC,-26.9%
13,CNC(=O)c1ccccc1Nc1ccnc(Nc2ccc(N3CCOCC3)cc2)c1,6.96%
14,O=C(NCc1cccc(Cl)c1)Nc1ccc(-c2cn[nH]c2)cc1,16%
15,COc1ccc(-c2nc3ncnc(NCCc4ccc(O)cc4)c3[nH]2)cn1,-9.33%
16,O=C(NCc1nc2ccccc2[nH]1)c1cccc(-c2cccs2)c1,1.37%
17,CCN(CC)C(=O)C1CCCN(c2nc3ccc(C(=O)Nc4ccc(NC(C)=O)cc4)cc3s2)C1 (centres undefined),-20.8%
18,COc1cc(NC(=O)c2ccnc(-c3c(C)noc3C)c2)cc(OC)c1OC,3.86%
19,CC(NC(=O)C(C(=O)c1ccccc1)n1ccccc1=O)c1ccccc1 (centres undefined),1.21%
20,CC(C)NC(=O)c1cccc(Nc2nccc(-c3ccc4nc(C5CC5)nc(N5CCCC5)c4c3)n2)c1,-33.9%
21,COc1ccc(Oc2ncc(-c3ccc(OC)cc3)cn2)cc1,-2.6%

row,Structure (SMILES),inhibition
1,Cc1cnnn1-c1ccc(Nc2nccc(-c3cc(C#N)cc(N4CCOCC4)c3)n2)cc1,14.1%
2,O=C(Nc1ccc(N2CCOCC2)cc1)c1csc(Nc2ccc(-n3ccnc3)cc2)n1,47.9% (active)
3,COc1cc2nc(-c3cccc(N)c3)nc(NCCN3CCOCC3)c2cc1OC,-4.6%
4,c1ccc(CN2CCC(Nc3nc(Nc4ccc(N5CCOCC5)cc4)c4ncn(C5CCCCC5)c4n3)CC2)cc1,50.8% (active)
5,CN1CCN(C(=O)c2ccc(-c3cc(NCc4cccc(C(F)(F)F)c4)ncn3)cc2)CC1,-4.67%
6,O=C1CCCN1CCn1cnc2c(Nc3ccc(N4CCOCC4)cc3)nc(NCc3ccc4c(c3)OCO4)nc21,11.6%
7,CC(C)NC(=O)c1cccc(NC(=O)Nc2ccc(-c3ccnc(N)n3)cc2)c1,1.02%
8,COc1cccc(CNC(=O)Nc2ccc(-c3cn[nH]c3)cc2OC2CCNC2)c1 (centres undefined),55.8% (active)
9,CC(C)n1cnc2c(NCc3cccnc3)nc(Nc3ccc(N4CCOCC4)cc3)nc21,1.97%
10,FC(F)(F)c1ccc(Cn2cnc3c(Nc4ccccc4)nc(N4CCN(c5ccccn5)CC4)nc32)cc1,-7.96%
11,OCC1CCCN1c1nc2ncnc(NC3CC3)c2[nH]1 (centres undefined),1.11%
12,c1cncc(Nc2nccc(Nc3ccc(N4CCOCC4)cc3)n2)c1,10%
13,CC(=O)NNC(=O)C(C)Oc1ccc(Cl)cc1Cl (centres undefined),3.12%
14,CN(C)c1cccc(Nc2nc(NCCO)c3[nH]cnc3n2)c1,15.6%
15,c1ccc(CN2CCC(Nc3nc(NCCN4CCOCC4)c4ncn(C5CCCCC5)c4n3)CC2)cc1,7.74%
16,COc1ccc(-c2nc(NCCN3CCOCC3)c3ncn(-c4ccccc4)c3n2)cn1,-16.5%
17,CCCNc1nc(NCc2cccnc2)nc2c1ncn2Cc1ccc(C(F)(F)F)cc1,-9.26%
18,FC(F)(F)c1cnc(Nc2ccc(N3CCOCC3)cc2)cc1-n1ncc2ccccc21,2.76%
19,c1ccc(CN2CCC(Nc3nc(NCc4ccc5c(c4)OCO5)nc4c3ncn4C3CCCCC3)CC2)cc1,1.3%
20,COc1cc(N2CCOCC2)ccc1Nc1cc(Nc2ccccc2C(N)=O)ccn1,7.87%
21,COC1CCN(c2ncn(-c3ccc(Nc4nccc(-c5cncc(N6CCOCC6)c5)n4)cc3)n2)CC1,-6.75%

row,Structure (SMILES),inhibition
1,COc1cc(Nc2ccc(N3CCC(C(=O)NCc4nc5ccccc5[nH]4)CC3)nn2)cc(OC)c1OC,7.51%
2,CC(=O)c1cccc(-c2nccc(Nc3ccccc3)n2)c1,-2.99%
3,COc1cc(Nc2cc(-c3nocc3-c3cnn(C)c3)ccn2)ccc1N1CCOCC1,-3.85%
4,O=C(NC1CCN(Cc2ccccc2)CC1)c1cccc(-c2cccs2)n1,-5.23%
5,Cc1nc(C)n(-c2ccc(Nc3cc(-n4ccnn4)ccn3)cc2)n1,-1.71%
6,Cc1cnc(-c2c(C)noc2C)nc1Nc1ccc(N2CCOCC2)cc1,-1.73%
7,Cn1cc(-c2ccc3cnc(Nc4ccc(-n5cnc(N6CCOCC6)n5)cc4)nc3c2-c2cnn(C)c2)cn1,51.5% (active)
8,CC(=O)Nc1ccc2cnn(-c3cccc(C(=O)NCCN4CCOCC4)c3)c2c1,-2.64%
9,O=C(NCCOc1ccccc1)c1ccc2nc(N3CCN(Cc4ccc5c(c4)OCO5)CC3)sc2c1,1.44%
10,COc1ccc(Cl)cc1NC(=O)COc1cccc2c1OC(C)(C)C2,-8.02%
11,Cn1cc(-c2cc(Nc3ccc(-n4cnc(N5CCC(O)CC5)n4)cc3)ncc2Cl)cn1,-17%
12,COC(=O)c1ccc(Cn2c(-c3nnc(CC(C)C)o3)cc3ccccc32)o1,-10%
13,Cc1nn(C)c(C)c1-c1nc2ccc(C(=O)NCCO)cc2s1,1.9%
14,COc1cc(Nc2nc(NCc3cccc(C(F)(F)F)c3)c3[nH]cnc3n2)cc(OC)c1OC,47.7% (active)
15,CC(C)N(CCNC(=O)Cc1cn(-c2ccc(Nc3ccc(N4CCOCC4)cc3)nn2)c2ccccc12)C(C)C,5.92%
16,Cn1c(Nc2nc(NCc3cccc(C(F)(F)F)c3)c3ncn(C4CCCCC4)c3n2)nc2ccccc21,8.91%
17,CNC(=O)c1ccccc1Nc1nc(Nc2ccc(N3CCOCC3)cc2OC)ncc1Cl,77.3% (active)
18,O=C1Cc2cc(Nc3cc(Nc4ccccn4)c(C(F)(F)F)cn3)ccc2N1,38.2%
19,Fc1cnc(Nc2ccc(N3CCNCC3)cc2)cc1-n1cnc(Nc2ccccc2)n1,90.4% (active)
20,Cn1cc(-c2nc(Nc3ccc(-n4cnc(N5CCC(O)CC5)n4)cc3)ncc2Br)cn1,85.1% (active)
21,CC(=O)OCc1nc2ccc(-c3ccncc3)cc2[nH]1,-6.82%
